Measurements: PubChem BioAssay AID652115 (Broad Institute, 2013)
Hit rate of the full screen: of about 330,000 compounds, about 3,800 (1.2%) were called active. Cut-off read from the data, not from the text of the source: active = inhibition above about 15%; inconclusive = no clear call, values can overlap the other calls; inactive = below that. What follows is part of a selection rich in actives, with near analogues and random picks from the rest.

What follows are compounds tested against NAD-dependent protein deacylase sirtuin-5, mitochondrial (Homo sapiens) (UniProt Q9NXA8) (assay: SIRT5 desuccinylase inhibitors, primary screen, biochemical, fluorescence imaging, single point, set 5 (AID 652115)). Conditions: Purified SirT5, succinyl-peptide AMC, trypsin-coupled fluorescence; at 15 µM; stronger effect = higher value.
Sequence of NAD-dependent protein deacylase sirtuin-5, mitochondrial (Homo sapiens) (Q9NXA8 whole entry, looked up): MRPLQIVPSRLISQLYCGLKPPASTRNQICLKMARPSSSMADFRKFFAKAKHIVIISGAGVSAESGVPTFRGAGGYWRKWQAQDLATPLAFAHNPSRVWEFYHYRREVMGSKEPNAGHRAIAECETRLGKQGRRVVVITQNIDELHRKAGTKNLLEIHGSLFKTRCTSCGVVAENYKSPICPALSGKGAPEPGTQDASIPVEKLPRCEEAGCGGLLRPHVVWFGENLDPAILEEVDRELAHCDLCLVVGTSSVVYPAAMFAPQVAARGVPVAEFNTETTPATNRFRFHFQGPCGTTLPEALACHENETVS
With `C[C@H]1CN([C@@H](C)CO)C(=O)Cc2cc(NC(=O)Nc3ccc4c(c3)OCO4)ccc2O[C@H]1CN(C)CC1CC1` the inhibition was -1.18% (inactive).
In the case of `COc1ccc2c3c(n(C)c2c1)[C@H](CO)N(C(=O)Nc1cccc(F)c1)CC31CN(Cc2nccs2)C1`, the inhibition is reported as 2.85% (inactive).
For `CCNC(=O)[C@H]1[C@H](CO)[C@H]2Cn3c(ccc(-c4cccc(OC)c4)c3=O)[C@H]2N1Cc1nccs1`, the inhibition was -15.5% (inactive).
`Cc1cnc(C)c(N2CCN(C(=O)C3CCC(=O)N(CCc4cccc(F)c4)C3)CC2)n1` (stereo not given) was tested, and the inhibition was -3.12% (inactive).
`COc1ccccc1OCc1nnc(SCC(N)=O)n1-c1ccccc1` was tested, and the inhibition was -0.045% (inactive).
`C[C@@H]1CN([C@@H](C)CO)C(=O)Cc2cc(NC(=O)Nc3ccc4c(c3)OCO4)ccc2O[C@@H]1CN(C)CC1CCCCC1` was tested, and the inhibition was 18.8% (active).
With `CCNC(=O)C[C@@H]1CC[C@@H]2[C@@H](COc3ccc(NC(C)=O)cc3C(=O)N2C)O1` the inhibition was 1.4% (inactive).
`CC(C)CC#Cc1ccc2c(c1)O[C@H](CN(C)C(=O)CC1CC1)[C@@H](C)CN([C@@H](C)CO)S2(=O)=O` was tested, and the inhibition was 31.5% (active).
For `CS(=O)(=O)c1ccc2nc(NC(=O)c3ccc(Cl)nc3)sc2c1`, the inhibition was 2.94% (inactive).
`C[C@@H]1CN([C@H](C)CO)C(=O)c2cc(NS(=O)(=O)c3ccc(F)cc3)ccc2O[C@H]1CN(C)Cc1ccncc1` was tested, and the inhibition was -0.686% (inactive).
For `CCCNC(=O)N(C)C[C@H]1Oc2ncc(-c3cccc(C#N)c3)cc2C(=O)N([C@@H](C)CO)C[C@H]1C`, the inhibition was 0.845% (inactive).
In the case of `Cc1noc(C)c1S(=O)(=O)N(C)C[C@@H]1OCCCC[C@@H](C)Oc2ccc(NC(=O)c3ccccc3)cc2C(=O)N([C@H](C)CO)C[C@H]1C`, the inhibition is reported as 0.24% (inactive).
`COc1ccc(NC(=O)N(C)C[C@@H]2OCCCC[C@H](C)Oc3ccc(NS(=O)(=O)c4cccs4)cc3C(=O)N([C@@H](C)CO)C[C@@H]2C)cc1` was tested, and the inhibition was -0.093% (inactive).
In the case of `COc1cccc(S(=O)(=O)N2C[C@@H](O)COC[C@@H]3O[C@H](CC(=O)N4CCN(C)CC4)CC[C@H]32)c1`, the inhibition is reported as -10.1% (inactive).
In the case of `COc1ccc(S(=O)(=O)Nc2cccc3c2O[C@@H](CN(C)Cc2ccc(-c4ccccc4)cc2)[C@H](C)CN([C@H](C)CO)C3=O)cc1`, the inhibition is reported as 19.6% (active).
For `O=C(NCCc1ccc(F)cc1)c1ccc(S(=O)(=O)N2CCCCC2)cc1`, the inhibition was -0.792% (inactive).
In the case of `C[C@@H]1CN([C@H](C)CO)C(=O)c2cc(C#CCC3CCCC3)cnc2O[C@H]1CN(C)Cc1ccccn1`, the inhibition is reported as -6.11% (inactive).
For `C#CCOc1ccc(/C=C2/C(=O)ON=C2C)cc1OCC`, the inhibition was -2.23% (inactive).
`COCC(=O)Nc1ccc2c(c1)C(=O)N(C)[C@@H]1CC[C@@H](CC(=O)NCC(F)(F)F)O[C@H]1CO2` was tested, and the inhibition was 0.833% (inactive).
In the case of `Cc1sc(NC(=O)c2ccc3ncsc3c2)c(C(N)=O)c1C`, the inhibition is reported as -6.86% (inactive).
With `O=C(NNc1ncnc2c1cnn2-c1ccccc1)c1ccco1` the inhibition was 16.9% (active).
`Cc1ccc(S(=O)(=O)Nc2ccc3c(c2)CC(=O)N([C@@H](C)CO)C[C@H](C)[C@H](CN(C)Cc2ccc(C(=O)Nc4ccccc4N)cc2)O3)cc1` was tested, and the inhibition was 3.56% (inactive).
In the case of `C[C@@H]1CN([C@H](C)CO)S(=O)(=O)c2ccc(-c3cccc(F)c3)cc2O[C@H]1CN(C)S(=O)(=O)c1ccc(F)cc1`, the inhibition is reported as 16.1% (active).
For `O=S(=O)(c1ccc(F)cc1)N1CC[C@@H]2[C@@H](CO)Nc3ccc(-c4ccccc4F)cc3[C@@H]21`, the inhibition was 7.3% (inactive).
For `COc1ccc(NC(=O)Nc2ccc3c(c2)C(=O)N([C@H](C)CO)C[C@@H](C)[C@H](CN(C)CC2CCCCC2)OCCCC[C@@H](C)O3)cc1`, the inhibition was -2.57% (inactive).
`O=C(NCCc1ccc(F)cc1)c1ccc2nccnc2c1` was tested, and the inhibition was 16% (active).
In the case of `C/C(=N\Nc1nncc2ccccc12)c1ccc(Cl)c([N+](=O)[O-])c1`, the inhibition is reported as 2.12% (inactive).
In the case of `CCN(CC(=O)Nc1ccc2c(c1)OCO2)S(=O)(=O)c1ccccc1`, the inhibition is reported as -11.2% (inactive).
For `COc1cccc(S(=O)(=O)N[C@@H]2C=C[C@H](CC(=O)NC3CCC3)O[C@@H]2CO)c1`, the inhibition was -3.76% (inactive).
For `CN(C)CC(=O)Nc1ccc2c(c1)[C@H]1C[C@@H](CC(=O)NCc3ccc(Cl)cc3)O[C@@H](CO)[C@H]1O2`, the inhibition was 4.32% (inactive).
With `COc1ccc(NC(=O)N2C[C@H](O)COC[C@H]3O[C@@H](CC(=O)NC4Cc5ccccc5C4)CC[C@@H]32)cc1` the inhibition was -1.07% (inactive).
With `Cc1cc(C)cc(C(=O)NC2C(=O)N3C(C(=O)O)=C(CSc4nnc(C)s4)CSC23)c1` (stereo not given) the inhibition was -0.622% (inactive).
With `O=C(C[C@H]1CC[C@@H]2[C@H](COC[C@H](O)CN2S(=O)(=O)c2ccccc2)O1)N1CCOCC1` the inhibition was -0.872% (inactive).
For `O=C(C[C@H]1CC[C@H]2[C@@H](COC[C@@H](O)CN2Cc2nccs2)O1)NCc1ccccc1Cl`, the inhibition was 16.4% (active).
`O=C(NC1CCCCC1)N1CC2(C1)[C@@H](c1ccccc1)[C@@H](CO)N2CC1CCOCC1` was tested, and the inhibition was -5.9% (inactive).
With `CN1C(=O)c2cc(NS(=O)(=O)c3ccc(Cl)cc3)ccc2OC[C@@H]2O[C@H](CC(=O)O)CC[C@@H]21` the inhibition was -0.474% (inactive).
In the case of `C[C@@H]1CN([C@H](C)CO)C(=O)c2cccc(NS(=O)(=O)c3ccc(Cl)cc3)c2O[C@H]1CN(C)Cc1ccc(C(F)(F)F)cc1`, the inhibition is reported as 2.17% (inactive).
With `COc1ccc2c3c([nH]c2c1)[C@H](CO)N(C(=O)c1ccncc1)CC31CCN(C(=O)c2ccncc2)CC1` the inhibition was 12.6% (inactive).
`CC(Oc1ccc(F)cc1F)C(=O)/C=C/N(C)C` (stereo not given) was tested, and the inhibition was 38.2% (active).
For `Cc1nn(CC(=O)Nc2ccc(F)cc2)c(=O)c2ccccc12`, the inhibition was -1.48% (inactive).
For `CC(C)NC(=O)Nc1ccc2c(c1)CC(=O)N([C@H](C)CO)C[C@H](C)[C@H](CN(C)Cc1ccc3c(c1)OCO3)O2`, the inhibition was 4.37% (inactive).
`Cc1cccc(OCCC(=O)Nc2ccccc2C(N)=O)c1` was tested, and the inhibition was -1.74% (inactive).
`CCOC(=O)[C@]12CCCC=C1N(CCC1=CCCCC1)C(=O)[C@H](CC(=O)N1CCSCC1)C2` was tested, and the inhibition was 0.458% (inactive).
`Cc1noc(C)c1S(=O)(=O)N(C)C[C@H]1Oc2ccc(NC(=O)C3CC3)cc2C(=O)N([C@H](C)CO)C[C@@H]1C` was tested, and the inhibition was 20.9% (active).
`NC(=O)Cn1c(=O)oc2ccccc21` was tested, and the inhibition was 23.1% (active).
`O=C(C[C@H]1C=C[C@H](NC(=O)Cc2ccccn2)[C@@H](CO)O1)NCCc1ccccc1` was tested, and the inhibition was 6.76% (inactive).
For `CCCNC(=O)N1CC(=O)N2[C@H](CO)[C@H](c3ccc(C#Cc4cccc(OC)c4)cc3)[C@H]2C1`, the inhibition was -0.038% (inactive).
With `Nc1nnc(SCC(=O)NCC(=O)Nc2ccc(F)c(F)c2F)s1` the inhibition was 0.518% (inactive).
For `O=C(C[C@@H]1CC[C@H](NC(=O)c2ccncc2)[C@@H](CO)O1)Nc1ccc(-c2ccccc2)cc1`, the inhibition was -3.04% (inactive).
With `Cc1scc(C(=O)NNC(=S)NCc2ccccc2)c1C` the inhibition was -0.205% (inactive).
In the case of `O=S(=O)(Cc1ccccc1)N1CCCCN2[C@@H](CO)[C@@H](c3ccc(-c4ccc(F)cc4)cc3)[C@@H]2C1`, the inhibition is reported as 4.06% (inactive).
With `Cn1nnnc1SCC(=O)Nc1sccc1C(N)=O` the inhibition was -1.15% (inactive).
`O=S1(=O)CC(N2CCN(CCO)CC2)CN1Cc1cn(Cc2ccc(Cl)cc2)nn1` (stereo not given) was tested, and the inhibition was 32.8% (active).
For `CN1C(=O)c2cc(NC(=O)Cc3cccs3)ccc2OC[C@@H]2O[C@@H](CC(=O)N[C@@H]3CCN(Cc4ccccc4)C3)CC[C@H]21`, the inhibition was -2.4% (inactive).
For `O=C(NC(c1ccc(-c2ccccc2)cc1)c1cnccn1)C1CCN(CCOc2ccc(Cl)cc2Cl)CC1` (stereo not given), the inhibition was -0.795% (inactive).
